{
  "source": "PubChem BioAssay (EPA / NIEHS)",
  "note": "Several values for one entry are separate records, joined by “and”; a condition that tells them apart may be missing. Equal values may be shown once. Results filed as inconclusive are left out. Activity calls are given as the source filed them. The calls were made as follows: active = hit-call score of the fitted dose curve at least 0.9, where 1 is the maximum; inconclusive = response in the unintended direction; inactive = score below 0.9.",
  "data": [
    {"assay": "TOX21_p53_BLA_p5_viability: Viability Assessment in the Tox21 HCT-116 p53 Agonism Beta-lactamase Assay, Phase 5 (AID 2283600)", "excerpt": "TOX21_p53_BLA_p5 is a cell-based, single-readout assay that uses HCT116, a human intestinal cell line, […] in a 1536-well plate.TOX21_p53_BLA_p5_viability is an assay readout measuring cellular ATP content and detected with CellTiter-Glo Luciferase-coupled ATP quantitation.TOX21_p53_BLA_p5_viability used a type of viability reporter where loss-of-signal activity can be used to understand changes in the cell viability. Furthermore, this assay endpoint can be referred to as a secondary readout, because this assay has produced multiple assay endpoints where this one serves a viability function. To generalize the intended target to other relatable targets, this assay endpoint is annotated to the cell cycle intended target family, where the subfamily is cytotoxicity.\nThawing Method: Place 14 mL of pre-warmed thaw medium into a 15 mL of conical tub. Remove the vial of cells to be thawed from liquid nitrogen and thaw rapidly by placing at 37C in a water bath with gentle agitation for 1-2 minutes. Decontaminate the vial by wiping with 70% ethanol before opening in a biological safety cabinet. Transfer the vial contents drop-wise into 14 mL of thaw medium in a sterile 15-mL conical tub. Centrifuge cells at 900 rpm for 4 minutes and resuspend in thaw medium. Transfer contents to the T75 tissue culture flask containing Thaw Medium and place flask in a humidified 37C/5% CO2 incubator. Switch to growth medium at first passage.Propagation Method: Aspirate medium, rinse once in DPBS, add 0.25% Trypsin/EDTA and swirl to coat the cell evenly. Add an equal volume of Growth Medium to inactivate Trypsin after 2-3 minutes incubation at 37C. Centrifuge cells at 900 rpm for 4 minutes and resuspend in growth medium. Cell should be passage or fed at least twice a week.Assay Protocol: Harvest cells from culture in growth medium and resuspend in assay medium. 2.2 Dispense 4000 cells/5 uL/well into 1536-well black/clear bottom plates using a Multidrop dispenser. After the cells were incubated at 37C for 5 hours, 23 nL of compounds dissolved in DMSO were transferred to the assay plate by a PinTool resulting in a 217-fold dilution. Incubate the plates for 16 hours at 37C, 5% CO2. Add 1 uL of 6X LiveBLAzer FRET B/G (CCF4-AM) Substrate Mixture to each well using a BioRAPTR dispenser and incubate the plates at room temperature for 2 hours. Measure fluorescence intensity at 460 and 530 nm emission and 405 nm excitation by an Envision detector. Data is expressed as the ratio of 460nm/530nm emissions. Add 4 uL of Cell-titer Glo to each well using BioRAPTR and incubate the plates at room temperature for […]. For cell viability readout that measures cytotoxicity, 4 ul/well of CellTiter-Glo reagent was added into the assay plates using a Flying Reagent Dispenser. After 30 min incubation at room temperature, the luminescence intensity in the plates was measured using a ViewLux plate reader.", "values": [
      {"compound": "O=C1C=CC(=O)N1c1ccccc1", "AC50": "74.9 µM (active)"},
      {"compound": "CC(=O)CCC(C)C", "outcome": "inactive"},
      {"compound": "C[C@]12CC[C@H]3C(=CCc4cc(O)ccc43)[C@@H]1CCC2=O", "outcome": "inactive"},
      {"compound": "C=CCOC(=O)CC(C)C", "outcome": "inactive"},
      {"compound": "Cc1cc(O)c(C(C)(C)C)cc1C(C)(C)C", "AC50": "34.3 µM (active)"},
      {"compound": "CC(C)OC=O", "outcome": "inactive"},
      {"compound": "CCC(=O)OC(C)c1ccccc1", "note": "(stereo not drawn)", "outcome": "inactive"},
      {"compound": "CCC/C=C/CO", "outcome": "inactive"},
      {"compound": "CCC(Cc1c(I)cc(I)c(N)c1I)C(=O)O", "note": "(stereo not drawn)", "outcome": "inactive"},
      {"compound": "Cc1ccc([N+](=O)[O-])c(C)c1", "outcome": "inactive"},
      {"compound": "CCCCCC/C=C/CCCCCCCC(=O)O", "outcome": "inactive"},
      {"compound": "CCN=c1cc2oc3cc(NCC)c(C)cc3c(-c3ccccc3C(=O)OCC)c-2cc1C", "AC50": "60.8 µM (active) and 63.2 µM (active)"},
      {"compound": "O=C1C=CC(=O)N1c1ccc(Cc2ccc(N3C(=O)C=CC3=O)cc2)cc1", "AC50": "86.3 µM (active)"},
      {"compound": "O=S(=O)(O)c1ccc(Cl)cc1", "outcome": "inactive"},
      {"compound": "CCc1cc(Cc2cc(CC)c(N)c(CC)c2)cc(CC)c1N", "outcome": "inactive"},
      {"compound": "COC(=O)c1ccc(C=O)cc1", "outcome": "inactive"},
      {"compound": "CO[Si](CCCOCC1CO1)(OC)OC", "note": "(stereo not drawn)", "outcome": "inactive"},
      {"compound": "CC(C)(C)C(=O)C1C(=O)c2ccccc2C1=O", "outcome": "inactive"},
      {"compound": "CCOC(OCC)OCC", "outcome": "inactive"},
      {"compound": "CCCCCCCCn1sc(Cl)c(Cl)c1=O", "outcome": "inactive"},
      {"compound": "CCN=C1C=CC(=C(c2ccc(N(CC)CC)cc2)c2ccc(N(CC)CC)cc2)c2ccccc21", "AC50": "69.4 µM (active)"},
      {"compound": "CCOC(=O)CCC(C)=O", "outcome": "inactive"},
      {"compound": "CC(O)C#CC(C)O", "note": "(stereo not drawn)", "outcome": "inactive"},
      {"compound": "OCC1CCCO1", "note": "(stereo not drawn)", "outcome": "inactive"},
      {"compound": "Cc1ccc(O)c(-n2nc3ccccc3n2)c1", "outcome": "inactive"},
      {"compound": "CCOC(=O)C1CC(=O)C(=C(O)C2CC2)C(=O)C1", "note": "(stereo not drawn)", "outcome": "inactive"},
      {"compound": "Brc1nc2ccccc2s1", "outcome": "inactive"},
      {"compound": "CCCCOC(=O)[C@H](C)O", "outcome": "inactive"},
      {"compound": "CCC(C)CO", "note": "(stereo not drawn)", "outcome": "inactive"},
      {"compound": "CSc1ccc(Cl)cc1", "outcome": "inactive"},
      {"compound": "CC(C)OC(=O)COc1ccc(Cl)cc1Cl", "outcome": "inactive"},
      {"compound": "CC(C)CCCC(C)CCO", "note": "(stereo not drawn)", "outcome": "inactive"},
      {"compound": "CCCCCCCC/C=C\\CCCCCCCC(=O)N(C)CC(=O)O", "AC50": "43.7 µM (active)"},
      {"compound": "Cc1cc(=O)[nH]c(C(C)C)n1", "outcome": "inactive"},
      {"compound": "CN(N=O)C(=O)N[C@@H]1[C@@H](O)[C@H](O)[C@@H](CO)O[C@@H]1O", "outcome": "inactive"},
      {"compound": "CC(C)Nc1ccc(NC(C)C)c2c1C(=O)c1ccccc1C2=O", "outcome": "inactive"},
      {"compound": "F[Si-2](F)(F)(F)(F)F", "outcome": "inactive"},
      {"compound": "CCCCC(CC)COC(=O)c1ccc(N(C)C)cc1", "note": "(stereo not drawn)", "outcome": "inactive"}
    ]}
  ]
}
